Laboratory results published in ChEMBL document CHEMBL2218924, “A broad activity screen in support of a chemogenomic map for kinase signalling research and drug discovery” (Biochem J, 2013).

Legend:
[1] = biological target: ALK tyrosine kinase receptor (Homo sapiens) (UniProt Q9UM73); conditions: at 10 µM
[2] = biological target: T1, Activin receptor type-1B (Homo sapiens) (UniProt P36896); conditions: at 1 µM
T1 sequence (whole entry): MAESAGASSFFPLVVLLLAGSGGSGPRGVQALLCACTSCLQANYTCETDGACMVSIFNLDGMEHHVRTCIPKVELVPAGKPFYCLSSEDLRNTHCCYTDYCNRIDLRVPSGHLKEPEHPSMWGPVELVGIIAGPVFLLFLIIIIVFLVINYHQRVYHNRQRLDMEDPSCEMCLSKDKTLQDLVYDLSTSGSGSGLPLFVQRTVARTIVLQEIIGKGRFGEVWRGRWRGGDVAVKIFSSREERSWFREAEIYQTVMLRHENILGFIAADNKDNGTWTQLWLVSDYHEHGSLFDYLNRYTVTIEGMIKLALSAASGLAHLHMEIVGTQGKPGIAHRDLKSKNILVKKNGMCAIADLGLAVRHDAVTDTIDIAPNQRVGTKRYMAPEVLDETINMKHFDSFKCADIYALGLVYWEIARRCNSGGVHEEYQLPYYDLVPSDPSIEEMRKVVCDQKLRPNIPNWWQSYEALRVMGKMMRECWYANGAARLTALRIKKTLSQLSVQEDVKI

[3] = biological target: T1, Activin receptor type-1B (Homo sapiens); conditions: at 10 µM
[4] = biological target: T2, AMP-activated protein kinase (AMPK) alpha-1/beta-1/gamma-1 (Homo sapiens) (UniProt P54619+Q9Y478+Q13131); conditions: at 1 µM
[5] = biological target: T3, AMP-activated protein kinase, AMPK (Homo sapiens) (UniProt P54646+O43741+P54619+Q9UGJ0+Q9Y478+Q13131+Q9UGI9); conditions: at 1 µM
[6] = biological target: T3, AMP-activated protein kinase, AMPK (Homo sapiens); conditions: at 10 µM
[7] = biological target: T4, NUAK family SNF1-like kinase 1 (Homo sapiens) (UniProt O60285); conditions: at 1 µM
T4 sequence (whole entry): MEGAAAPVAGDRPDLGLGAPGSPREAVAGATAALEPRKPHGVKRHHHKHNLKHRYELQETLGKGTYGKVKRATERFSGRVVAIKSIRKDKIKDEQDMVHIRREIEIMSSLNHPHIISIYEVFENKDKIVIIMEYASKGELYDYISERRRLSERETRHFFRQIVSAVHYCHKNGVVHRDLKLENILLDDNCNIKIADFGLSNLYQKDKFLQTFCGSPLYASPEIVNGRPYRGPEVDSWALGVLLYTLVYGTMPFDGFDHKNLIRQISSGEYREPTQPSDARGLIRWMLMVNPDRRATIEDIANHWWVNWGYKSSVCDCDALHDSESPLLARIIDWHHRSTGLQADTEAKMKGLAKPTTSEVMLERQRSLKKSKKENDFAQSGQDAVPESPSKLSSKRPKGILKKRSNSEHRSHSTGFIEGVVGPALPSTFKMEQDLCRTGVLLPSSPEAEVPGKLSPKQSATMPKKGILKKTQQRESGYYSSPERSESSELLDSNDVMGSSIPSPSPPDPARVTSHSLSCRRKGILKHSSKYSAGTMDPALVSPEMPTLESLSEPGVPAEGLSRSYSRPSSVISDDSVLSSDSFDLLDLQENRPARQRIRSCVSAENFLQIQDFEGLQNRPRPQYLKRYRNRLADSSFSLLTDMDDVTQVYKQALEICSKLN

[8] = biological target: T4, NUAK family SNF1-like kinase 1 (Homo sapiens); conditions: at 10 µM
[9] = biological target: Platelet-derived growth factor receptor alpha (Homo sapiens) (UniProt P16234); conditions: at 1 µM
Sequence of Platelet-derived growth factor receptor alpha (Homo sapiens) (P16234 whole entry): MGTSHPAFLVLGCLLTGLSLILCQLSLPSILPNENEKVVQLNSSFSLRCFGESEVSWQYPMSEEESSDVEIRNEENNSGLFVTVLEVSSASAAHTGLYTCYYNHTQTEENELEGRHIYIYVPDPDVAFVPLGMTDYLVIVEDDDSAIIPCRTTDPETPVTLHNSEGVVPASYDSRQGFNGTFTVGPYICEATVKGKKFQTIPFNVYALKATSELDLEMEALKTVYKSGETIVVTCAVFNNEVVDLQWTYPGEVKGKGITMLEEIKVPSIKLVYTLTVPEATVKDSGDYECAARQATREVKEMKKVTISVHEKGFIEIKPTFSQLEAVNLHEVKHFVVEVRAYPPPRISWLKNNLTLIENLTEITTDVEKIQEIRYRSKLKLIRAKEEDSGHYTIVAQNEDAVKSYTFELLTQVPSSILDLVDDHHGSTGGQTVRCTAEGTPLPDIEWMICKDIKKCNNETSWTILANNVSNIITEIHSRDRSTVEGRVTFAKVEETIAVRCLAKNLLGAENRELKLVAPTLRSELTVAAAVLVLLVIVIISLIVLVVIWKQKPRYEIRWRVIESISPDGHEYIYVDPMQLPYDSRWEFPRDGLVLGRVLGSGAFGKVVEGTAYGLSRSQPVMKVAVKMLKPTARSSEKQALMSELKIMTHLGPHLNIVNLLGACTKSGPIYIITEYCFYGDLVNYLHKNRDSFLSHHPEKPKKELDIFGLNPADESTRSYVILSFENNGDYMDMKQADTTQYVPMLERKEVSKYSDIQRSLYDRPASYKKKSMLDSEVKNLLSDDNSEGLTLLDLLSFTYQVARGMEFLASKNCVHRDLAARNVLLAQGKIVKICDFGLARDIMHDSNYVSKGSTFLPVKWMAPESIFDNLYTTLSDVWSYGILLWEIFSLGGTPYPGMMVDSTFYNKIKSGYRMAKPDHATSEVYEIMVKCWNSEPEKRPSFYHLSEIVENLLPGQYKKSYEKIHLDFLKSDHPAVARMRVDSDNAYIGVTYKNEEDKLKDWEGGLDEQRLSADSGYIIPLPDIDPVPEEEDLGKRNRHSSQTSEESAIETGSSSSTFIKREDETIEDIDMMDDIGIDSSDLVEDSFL

[10] = biological target: Platelet-derived growth factor receptor alpha (Homo sapiens) (UniProt P16234); conditions: at 10 µM
[11] = biological target: Platelet-derived growth factor receptor beta (Homo sapiens) (UniProt P09619); conditions: at 1 µM
Sequence of Platelet-derived growth factor receptor beta (Homo sapiens) (P09619 whole entry): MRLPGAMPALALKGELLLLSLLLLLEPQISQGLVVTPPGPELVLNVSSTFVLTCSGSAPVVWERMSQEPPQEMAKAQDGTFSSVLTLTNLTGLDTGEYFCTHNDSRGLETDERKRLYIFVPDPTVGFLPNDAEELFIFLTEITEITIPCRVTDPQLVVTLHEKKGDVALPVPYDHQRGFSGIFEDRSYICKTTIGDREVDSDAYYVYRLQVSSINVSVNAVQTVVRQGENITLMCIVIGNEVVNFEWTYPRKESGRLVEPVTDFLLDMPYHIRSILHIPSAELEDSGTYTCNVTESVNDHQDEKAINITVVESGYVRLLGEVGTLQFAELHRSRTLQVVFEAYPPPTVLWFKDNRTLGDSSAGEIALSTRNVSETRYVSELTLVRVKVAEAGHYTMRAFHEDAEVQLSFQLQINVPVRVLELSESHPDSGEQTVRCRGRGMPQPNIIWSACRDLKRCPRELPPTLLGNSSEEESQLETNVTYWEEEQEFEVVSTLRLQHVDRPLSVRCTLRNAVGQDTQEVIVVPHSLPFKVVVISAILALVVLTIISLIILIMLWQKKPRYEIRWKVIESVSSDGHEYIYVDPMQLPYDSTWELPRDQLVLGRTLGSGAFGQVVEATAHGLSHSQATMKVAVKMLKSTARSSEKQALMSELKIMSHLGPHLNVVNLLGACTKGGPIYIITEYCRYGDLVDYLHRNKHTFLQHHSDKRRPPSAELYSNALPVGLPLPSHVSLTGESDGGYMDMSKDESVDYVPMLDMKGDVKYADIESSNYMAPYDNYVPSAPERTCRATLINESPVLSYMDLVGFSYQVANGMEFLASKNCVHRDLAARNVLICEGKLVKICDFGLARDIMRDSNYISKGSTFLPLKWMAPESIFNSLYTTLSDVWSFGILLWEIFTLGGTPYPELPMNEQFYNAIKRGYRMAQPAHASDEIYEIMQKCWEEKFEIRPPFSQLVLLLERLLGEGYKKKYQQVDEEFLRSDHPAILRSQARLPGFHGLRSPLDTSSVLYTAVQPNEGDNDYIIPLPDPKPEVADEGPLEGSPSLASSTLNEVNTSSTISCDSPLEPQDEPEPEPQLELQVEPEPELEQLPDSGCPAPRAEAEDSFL

[12] = biological target: Platelet-derived growth factor receptor beta (Homo sapiens) (UniProt P09619); conditions: at 10 µM
[13] = biological target: T5, 3-phosphoinositide-dependent protein kinase 1 (Homo sapiens) (UniProt O15530); conditions: at 1 µM
T5 sequence (whole entry): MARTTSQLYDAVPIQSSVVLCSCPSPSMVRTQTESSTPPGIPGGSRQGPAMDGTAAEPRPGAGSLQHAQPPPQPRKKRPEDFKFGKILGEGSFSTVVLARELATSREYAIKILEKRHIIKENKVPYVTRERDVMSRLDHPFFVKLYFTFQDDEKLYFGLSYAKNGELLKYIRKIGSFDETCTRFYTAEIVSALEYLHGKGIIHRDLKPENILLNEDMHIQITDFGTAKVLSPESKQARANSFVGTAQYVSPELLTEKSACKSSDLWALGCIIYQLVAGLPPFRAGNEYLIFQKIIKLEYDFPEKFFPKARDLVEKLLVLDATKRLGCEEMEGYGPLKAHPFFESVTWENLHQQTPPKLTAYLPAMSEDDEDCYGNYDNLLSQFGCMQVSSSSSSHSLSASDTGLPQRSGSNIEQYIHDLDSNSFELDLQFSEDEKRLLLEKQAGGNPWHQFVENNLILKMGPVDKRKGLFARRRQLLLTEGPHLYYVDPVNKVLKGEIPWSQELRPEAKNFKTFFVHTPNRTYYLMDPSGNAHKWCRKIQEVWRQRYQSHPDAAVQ

[14] = biological target: T5, 3-phosphoinositide-dependent protein kinase 1 (Homo sapiens); conditions: at 10 µM
[15] = biological target: cAMP-dependent protein kinase catalytic subunit alpha (Homo sapiens) (UniProt P17612); conditions: at 1 µM
[16] = biological target: RAC-gamma serine/threonine-protein kinase (Homo sapiens) (UniProt Q9Y243); conditions: at 1 µM
Sequence of RAC-gamma serine/threonine-protein kinase (Homo sapiens) (Q9Y243 whole entry): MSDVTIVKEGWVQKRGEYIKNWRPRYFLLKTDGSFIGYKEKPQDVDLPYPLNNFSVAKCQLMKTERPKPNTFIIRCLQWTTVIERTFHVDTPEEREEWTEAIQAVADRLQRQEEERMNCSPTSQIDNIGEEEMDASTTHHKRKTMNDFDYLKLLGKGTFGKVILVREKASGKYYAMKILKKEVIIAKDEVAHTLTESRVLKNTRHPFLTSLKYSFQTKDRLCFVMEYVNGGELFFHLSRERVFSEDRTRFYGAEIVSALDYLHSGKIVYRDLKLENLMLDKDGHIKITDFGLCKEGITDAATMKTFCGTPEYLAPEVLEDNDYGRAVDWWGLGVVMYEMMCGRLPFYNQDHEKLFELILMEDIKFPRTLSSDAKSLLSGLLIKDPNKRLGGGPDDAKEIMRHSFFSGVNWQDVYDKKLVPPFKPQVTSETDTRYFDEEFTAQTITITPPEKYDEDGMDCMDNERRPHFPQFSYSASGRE

[17] = biological target: T2, AMP-activated protein kinase (AMPK) alpha-1/beta-1/gamma-1 (Homo sapiens); conditions: at 10 µM
[18] = biological target: T6, Mitogen-activated protein kinase kinase kinase 5 (Homo sapiens) (UniProt Q99683); conditions: at 1 µM
T6 sequence (whole entry): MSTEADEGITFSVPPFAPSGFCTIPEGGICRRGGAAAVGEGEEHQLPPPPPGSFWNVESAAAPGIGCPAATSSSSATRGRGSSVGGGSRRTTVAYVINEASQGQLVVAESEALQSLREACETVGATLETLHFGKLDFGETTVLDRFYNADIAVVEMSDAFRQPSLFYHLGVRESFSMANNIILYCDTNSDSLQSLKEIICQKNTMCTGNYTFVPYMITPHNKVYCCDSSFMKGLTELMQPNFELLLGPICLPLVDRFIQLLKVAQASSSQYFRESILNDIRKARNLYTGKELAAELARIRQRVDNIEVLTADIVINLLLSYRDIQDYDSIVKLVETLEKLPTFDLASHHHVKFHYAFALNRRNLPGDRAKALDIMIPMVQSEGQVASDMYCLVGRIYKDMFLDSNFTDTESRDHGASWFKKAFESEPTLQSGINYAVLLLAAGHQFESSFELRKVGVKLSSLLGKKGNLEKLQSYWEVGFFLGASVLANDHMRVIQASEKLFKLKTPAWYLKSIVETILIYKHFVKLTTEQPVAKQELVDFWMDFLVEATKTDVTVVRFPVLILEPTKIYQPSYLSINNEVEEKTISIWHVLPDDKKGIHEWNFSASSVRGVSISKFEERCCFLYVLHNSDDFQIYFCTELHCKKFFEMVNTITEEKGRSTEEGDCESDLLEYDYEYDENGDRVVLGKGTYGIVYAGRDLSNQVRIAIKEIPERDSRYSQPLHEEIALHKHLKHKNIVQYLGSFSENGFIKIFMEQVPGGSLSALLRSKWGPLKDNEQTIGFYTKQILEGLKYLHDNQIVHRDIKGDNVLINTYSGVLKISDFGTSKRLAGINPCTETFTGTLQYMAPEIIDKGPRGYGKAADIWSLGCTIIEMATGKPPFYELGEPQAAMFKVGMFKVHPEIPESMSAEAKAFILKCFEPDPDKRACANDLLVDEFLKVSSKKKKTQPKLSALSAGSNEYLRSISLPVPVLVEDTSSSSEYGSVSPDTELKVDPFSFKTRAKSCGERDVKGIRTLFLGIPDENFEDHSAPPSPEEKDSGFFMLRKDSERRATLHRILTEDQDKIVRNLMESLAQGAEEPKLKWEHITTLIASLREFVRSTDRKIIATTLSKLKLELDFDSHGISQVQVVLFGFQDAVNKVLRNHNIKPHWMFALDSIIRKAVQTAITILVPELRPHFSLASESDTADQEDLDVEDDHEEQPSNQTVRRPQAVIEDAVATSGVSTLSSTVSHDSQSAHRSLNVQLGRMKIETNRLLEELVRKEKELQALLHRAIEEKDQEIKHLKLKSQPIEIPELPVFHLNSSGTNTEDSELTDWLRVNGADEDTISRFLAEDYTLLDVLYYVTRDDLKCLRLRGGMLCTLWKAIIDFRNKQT

[19] = biological target: RAC-gamma serine/threonine-protein kinase (Homo sapiens) (UniProt Q9Y243); conditions: at 10 µM
[20] = biological target: cAMP-dependent protein kinase catalytic subunit alpha (Homo sapiens) (UniProt P17612); conditions: at 10 µM

Sequence of ALK tyrosine kinase receptor (Homo sapiens) (Q9UM73 19-1620 limits assumed): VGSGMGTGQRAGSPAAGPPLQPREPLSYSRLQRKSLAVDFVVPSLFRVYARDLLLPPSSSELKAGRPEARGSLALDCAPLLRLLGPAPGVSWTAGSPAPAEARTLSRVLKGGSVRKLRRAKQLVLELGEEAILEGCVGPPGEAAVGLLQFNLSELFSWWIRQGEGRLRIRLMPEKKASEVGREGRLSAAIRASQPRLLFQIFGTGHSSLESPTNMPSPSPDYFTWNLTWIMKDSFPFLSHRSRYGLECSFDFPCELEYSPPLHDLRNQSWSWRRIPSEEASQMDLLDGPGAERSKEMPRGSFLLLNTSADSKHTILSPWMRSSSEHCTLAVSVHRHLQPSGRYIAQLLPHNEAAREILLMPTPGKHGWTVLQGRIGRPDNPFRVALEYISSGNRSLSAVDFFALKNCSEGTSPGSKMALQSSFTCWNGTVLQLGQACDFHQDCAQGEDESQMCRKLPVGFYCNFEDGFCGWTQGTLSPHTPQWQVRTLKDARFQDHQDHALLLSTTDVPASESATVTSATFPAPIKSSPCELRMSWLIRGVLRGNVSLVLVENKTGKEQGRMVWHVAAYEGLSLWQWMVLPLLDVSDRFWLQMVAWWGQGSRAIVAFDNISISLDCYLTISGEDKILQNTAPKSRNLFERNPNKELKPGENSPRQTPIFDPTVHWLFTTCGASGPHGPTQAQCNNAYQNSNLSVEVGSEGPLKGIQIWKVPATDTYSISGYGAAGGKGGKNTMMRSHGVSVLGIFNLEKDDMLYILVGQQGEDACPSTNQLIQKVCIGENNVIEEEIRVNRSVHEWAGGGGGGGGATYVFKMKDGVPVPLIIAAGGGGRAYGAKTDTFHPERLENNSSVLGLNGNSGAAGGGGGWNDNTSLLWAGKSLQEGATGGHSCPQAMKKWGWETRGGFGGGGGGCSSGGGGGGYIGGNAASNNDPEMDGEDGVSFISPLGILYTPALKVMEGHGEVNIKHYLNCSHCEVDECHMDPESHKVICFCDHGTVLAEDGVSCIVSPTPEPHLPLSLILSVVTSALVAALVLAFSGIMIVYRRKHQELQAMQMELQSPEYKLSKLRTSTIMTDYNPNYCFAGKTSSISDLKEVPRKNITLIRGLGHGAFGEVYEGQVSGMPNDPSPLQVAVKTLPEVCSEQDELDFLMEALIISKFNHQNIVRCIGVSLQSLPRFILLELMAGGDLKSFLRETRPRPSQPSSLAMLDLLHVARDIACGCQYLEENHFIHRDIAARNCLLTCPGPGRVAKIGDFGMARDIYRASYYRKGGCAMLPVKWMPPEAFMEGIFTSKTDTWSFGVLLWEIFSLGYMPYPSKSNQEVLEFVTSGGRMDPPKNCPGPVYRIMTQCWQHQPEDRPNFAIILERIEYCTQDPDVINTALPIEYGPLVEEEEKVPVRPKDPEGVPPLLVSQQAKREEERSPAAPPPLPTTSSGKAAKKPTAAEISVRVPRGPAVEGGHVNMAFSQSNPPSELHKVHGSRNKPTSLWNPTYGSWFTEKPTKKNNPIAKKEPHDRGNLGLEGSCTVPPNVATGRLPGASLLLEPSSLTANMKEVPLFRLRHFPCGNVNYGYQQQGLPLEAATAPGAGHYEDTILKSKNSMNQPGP

| Structure (SMILES) | residual activity [1] | residual activity [2] | residual activity [3] | residual activity [4] | residual activity [5] | residual activity [6] | residual activity [7] | residual activity [8] | residual activity [9] | residual activity [10] | residual activity [11] | residual activity [12] | residual activity [13] | residual activity [14] | residual activity [15] | residual activity [16] | residual activity [17] | residual activity [18] | residual activity [19] | residual activity [20] |
| --- | --- | --- | --- | --- | --- | --- | --- | --- | --- | --- | --- | --- | --- | --- | --- | --- | --- | --- | --- | --- |
| CCCCc1c(-c2ccc(OC)cc2)[nH]c2nccnc12 | 31% | 81% | 39% | 82% | 74% | 92% | 15% | 22% | 105% | 111% | 104% | 105% | 70% | 65% | 86% | 119% |  |  |  |  |
| CCN(CC)CCNC(=O)c1c(C)[nH]c(/C=C2\C(=O)Nc3ccc(Cl)cc32)c1C | 2% | 126% | 99% | 7% | 4% | 4% | 6% | 6% | 2% | 1% | 1% | 1% | 78% | 39% | 81% | 79% | 3% | 60% | 33% |  |
| CN([C@@H](Cc1ccc(OS(=O)(=O)c2cccc3cnccc23)cc1)C(=O)N1CCN(c2ccccc2)CC1)S(=O)(=O)c1cccc2cnccc12 | 57% |  | 86% |  |  | 86% |  |  |  |  |  | 98% |  |  |  |  |  | 115% | 60% |  |
| CCCCc1c(-c2ccc(O)cc2)[nH]c2nccnc12 | 37% | 88% | 34% | 85% | 75% | 67% | 12% | 16% |  |  |  |  | 60% | 31% |  |  | 71% | 93% |  |  |
| O=c1c(-c2ccc(F)cc2)c(-c2ccncc2)[nH]n1-c1ccc(Cl)cc1 | 65% |  | 22% |  |  |  |  |  |  |  | 100% | 99% |  |  |  |  |  | 100% | 65% |  |
| COc1cc2ncnc(Nc3cccc(Cl)c3)c2cc1OC | 107% | 105% | 101% |  |  | 74% |  | 52% | 104% | 87% | 102% | 103% |  |  | 111% | 112% | 67% | 103% |  | 101% |
| O=C1NC(=O)C(c2cn(CCCO)c3ncccc23)=C1c1cnccn1 | 67% | 83% |  | 92% | 94% | 80% | 62% | 50% |  |  |  | 96% |  |  |  | 98% | 75% | 78% | 89% |  |
| CCCC(=O)Oc1ccc2[nH]c(C(=O)c3cc4ccccc4[nH]3)cc2c1 | 99% | 132% | 98% | 85% | 91% | 96% | 98% | 84% | 108% | 85% | 99% | 93% |  |  | 88% | 102% | 81% |  | 103% | 89% |
| O=C(NC(NC(=S)Nc1ccc(F)c([N+](=O)[O-])c1)C(Cl)(Cl)Cl)C(c1ccccc1)c1ccccc1 (stereo unspecified) | 97% | 94% | 103% | 90% | 89% | 77% |  | 86% |  |  | 97% | 96% | 103% | 87% |  | 98% | 71% |  | 69% |  |
| O=C(CCCc1ccc(-c2ccccc2F)cc1)Nc1ccc(O)cc1 | 44% | 111% | 94% | 106% | 106% | 99% | 96% | 78% | 103% |  | 102% | 125% | 105% | 90% | 107% | 109% | 89% | 99% | 87% | 128% |
| N#Cc1c(NC(=O)c2cccc3ccccc23)sc2c1CCCC2 | 91% | 87% | 93% | 86% | 98% |  |  | 92% |  |  |  | 92% |  |  |  |  | 97% | 88% | 81% | 91% |
| Nc1ncnc2c1c(-c1ccc(Oc3ccccc3)cc1)cn2C1CCCC1 | 27% | 125% |  | 99% | 94% | 63% | 83% | 67% | 17% | 4% | 54% | 6% | 104% | 95% | 85% | 98% | 61% | 90% | 71% | 88% |
| CC(C)(C)n1nc(Cc2cccc3ccccc23)c2c(N)ncnc21 | 49% | 129% | 60% | 103% | 89% | 74% | 105% | 92% | 116% | 72% | 99% | 71% | 108% | 117% | 34% | 92% | 72% | 111% | 44% | 8% |
| CCOc1nc(NC(=O)Cc2cc(OC)ccc2OC)cc(N)c1C#N | 69% |  |  |  |  |  |  |  |  |  |  |  |  |  |  |  |  |  |  |  |
